Screens as filed in PubChem.
Shown are actives, neighbours in structure and some others; about 27% of the full set was active somewhere.
CYP2C19 inh: blockers of cytochrome P450 2C19 activity – biochemical, luminescence, ADME assay, primary screen; CYP2C19 Supersomes, luciferin-H EGE luminescence, 30 min; inhibition, % at 5 µM; actives 21% (n = 96,000); AID 778, 2007;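 active = CYP2C19 inhibition above a set limit at 5 µM in the primary screen, cut at about 50% in these data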;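 also: plate controls were negative control wells for no effect and 2.5 mM tranylcypromine positive control for full effect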
CYP2C9 inhib: blockers of cytochrome P450 2C9 activity – biochemical, luminescence, ADME assay, primary screen. AID 777, 2007. P11712. CYP2C9 Supersomes, luciferin-H conversion. actives 20% (n = 96,000). inhibition, % at 5 µM;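 active = blocking of liver enzyme CYP2C9 beyond about 50% at 5 µM, limit read from the data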
CYP2C9 activ: human CYP2C9 activators, primary screen, biochemical, luminescence. Cytochrome P450 2C9 (Homo sapiens), P11712. recombinant CYP2C9, luciferin-H conversion; hits give high values; factor 1 = untreated enzyme, 0 = blocked. activation factor at 5 µM. actives 1.4% (n = 96,000);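 active = activation factor of 2 or more for CYP2C9 at a 5 µM dose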;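 also: 0 = sulfaphenazole-blocked wells and 1 = vehicle-only wells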
Cav3 T inh: Cav3.2 calcium influx blockers – cell-based, Fluo-4 calcium fluorescence, FDSS, MLSMR library, primary screen. actives 4% (n = 100,000). AID 449739, 2010. B-score at 10 µM. Voltage-dependent T-type calcium channel subunit alpha-1H (Homo sapiens), O95180. Cav3.2-expressing cells; hits give low values;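 active = single-dose well whose peak fluorescence ratio is a statistical outlier from its plate by either plate-standardised score or position-corrected B-score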
Target sequence (O95180 whole entry, looked up): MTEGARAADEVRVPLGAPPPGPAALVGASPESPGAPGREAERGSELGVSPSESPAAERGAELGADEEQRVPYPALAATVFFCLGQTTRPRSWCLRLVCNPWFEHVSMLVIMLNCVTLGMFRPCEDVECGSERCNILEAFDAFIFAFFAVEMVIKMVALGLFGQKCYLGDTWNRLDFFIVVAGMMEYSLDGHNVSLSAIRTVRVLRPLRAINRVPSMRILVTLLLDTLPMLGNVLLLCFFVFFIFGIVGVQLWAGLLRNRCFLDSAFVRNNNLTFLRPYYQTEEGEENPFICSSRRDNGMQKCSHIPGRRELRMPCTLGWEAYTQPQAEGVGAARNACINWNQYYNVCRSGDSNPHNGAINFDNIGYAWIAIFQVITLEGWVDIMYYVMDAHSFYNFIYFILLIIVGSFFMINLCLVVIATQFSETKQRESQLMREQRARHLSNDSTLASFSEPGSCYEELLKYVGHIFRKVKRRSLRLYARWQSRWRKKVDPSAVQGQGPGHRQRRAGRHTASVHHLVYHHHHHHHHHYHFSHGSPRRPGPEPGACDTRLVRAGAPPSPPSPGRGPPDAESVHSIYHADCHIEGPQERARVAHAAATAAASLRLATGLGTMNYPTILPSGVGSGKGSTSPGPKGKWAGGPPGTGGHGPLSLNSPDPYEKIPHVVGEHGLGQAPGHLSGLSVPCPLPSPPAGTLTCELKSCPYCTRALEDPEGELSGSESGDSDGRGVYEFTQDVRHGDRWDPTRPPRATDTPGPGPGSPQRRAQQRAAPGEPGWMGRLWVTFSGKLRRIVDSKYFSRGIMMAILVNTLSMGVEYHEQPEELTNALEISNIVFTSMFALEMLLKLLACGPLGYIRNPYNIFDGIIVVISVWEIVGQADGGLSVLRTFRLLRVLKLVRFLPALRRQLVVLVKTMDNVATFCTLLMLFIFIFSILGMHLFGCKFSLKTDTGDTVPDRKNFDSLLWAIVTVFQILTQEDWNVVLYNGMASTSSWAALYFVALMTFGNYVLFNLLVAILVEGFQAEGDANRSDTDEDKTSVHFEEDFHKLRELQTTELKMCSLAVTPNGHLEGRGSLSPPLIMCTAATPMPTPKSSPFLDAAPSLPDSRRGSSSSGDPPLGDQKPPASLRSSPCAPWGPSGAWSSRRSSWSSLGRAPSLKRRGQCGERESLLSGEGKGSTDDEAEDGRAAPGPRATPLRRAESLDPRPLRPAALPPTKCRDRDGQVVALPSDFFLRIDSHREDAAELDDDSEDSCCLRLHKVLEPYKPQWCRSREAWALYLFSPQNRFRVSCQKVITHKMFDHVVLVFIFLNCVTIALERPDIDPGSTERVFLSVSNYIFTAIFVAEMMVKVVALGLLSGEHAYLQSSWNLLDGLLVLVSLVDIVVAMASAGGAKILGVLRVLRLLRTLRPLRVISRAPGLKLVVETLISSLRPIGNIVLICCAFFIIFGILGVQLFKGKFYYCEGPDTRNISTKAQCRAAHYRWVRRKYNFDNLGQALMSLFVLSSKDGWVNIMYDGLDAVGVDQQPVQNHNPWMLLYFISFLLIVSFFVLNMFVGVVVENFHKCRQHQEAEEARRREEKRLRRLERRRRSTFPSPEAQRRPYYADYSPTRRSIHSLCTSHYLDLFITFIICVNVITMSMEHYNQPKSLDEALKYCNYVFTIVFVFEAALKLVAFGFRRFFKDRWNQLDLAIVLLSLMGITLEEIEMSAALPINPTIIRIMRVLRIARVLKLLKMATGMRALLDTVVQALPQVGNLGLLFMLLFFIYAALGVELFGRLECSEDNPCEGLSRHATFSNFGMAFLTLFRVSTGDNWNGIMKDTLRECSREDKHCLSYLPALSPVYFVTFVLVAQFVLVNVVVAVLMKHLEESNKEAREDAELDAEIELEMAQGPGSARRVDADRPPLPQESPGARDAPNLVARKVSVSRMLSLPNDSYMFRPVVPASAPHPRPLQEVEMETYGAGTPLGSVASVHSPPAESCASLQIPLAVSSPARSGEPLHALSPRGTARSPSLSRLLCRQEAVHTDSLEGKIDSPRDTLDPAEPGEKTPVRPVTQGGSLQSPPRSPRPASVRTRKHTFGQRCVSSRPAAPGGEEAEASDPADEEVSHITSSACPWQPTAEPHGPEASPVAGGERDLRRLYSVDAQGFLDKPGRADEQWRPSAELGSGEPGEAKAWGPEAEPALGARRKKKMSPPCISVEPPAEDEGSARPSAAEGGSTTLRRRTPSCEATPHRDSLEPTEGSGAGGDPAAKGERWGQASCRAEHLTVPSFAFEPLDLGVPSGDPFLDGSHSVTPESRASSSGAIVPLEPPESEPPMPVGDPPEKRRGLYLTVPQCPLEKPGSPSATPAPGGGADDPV
CYP2C19 act: human CYP2C19 activators, primary screen, biochemical, luminescence. Cytochrome P450 2C19 (Homo sapiens), P33261. recombinant CYP2C19, luciferin-H EGE luminescence; hits give high values; 0 = fully inhibited enzyme, 1 = untreated enzyme. activation factor at 5 µM. 96,000 tested, under 10 active. AID 1025, 2008;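 active = activation factor of at least 2 at 5 µM in the primary screen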;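 also: 0 = wells with 2.5 mM tranylcypromine and 1 = vehicle-only wells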
Active calls of the source: *; x = no result shown.

SMILES	CYP2C19 inh	CYP2C9 inhib	CYP2C9 activ	Cav3 T inh	CYP2C19 act
O=S(=O)(c1cccc(-c2nnc(-c3cccnc3)o2)c1)N1CCCCC1	x	x	x	1.6	x
CCN(CC)S(=O)(=O)c1cccc(C(=O)OCC(=O)c2ccc3c(c2)NC(=O)CO3)c1	43	31	0.7	-1.3	0.6
CCOC(=O)N1CCC(Nc2ncnc3c2cnn3-c2ccc(Cl)cc2)CC1	11	6	0.9	-0.99	0.9
CCCC(=O)Nc1sc2c(c1C#N)CCCCC2	x	x	x	-0.83	x
OC(CNCc1ccco1)Cn1c2ccc(Br)cc2c2cc(Br)ccc21 (stereo not given)	-1	5	0.9	-0.32	1
Cn1cc(CN2CCN(c3ccccc3)CC2)c2ccccc21	34	-75	1.7	-0.96	0.7
COc1cccc(/C=N/NC(=O)c2[nH]c(C)c(C(=O)N/N=C/c3cccc(OC)c3O)c2C)c1O	-8	-8	1.1	-0.14	1.1
Cc1[nH]c2ccccc2c1C(=O)CN1CCCCC1CCO (stereo not given)	18	32	0.7	-0.027	0.8
O=C(NCCCn1ccnc1)c1cccnc1	x	x	x	1.5	x
C(=N\n1cnnc1)/c1cccc(Oc2ccccc2)c1	77*	57*	0.4	0.69	0.2
CCCc1nc2c(nnn2Cc2ccccc2F)c(=O)[nH]1	89*	-52	1.5	0.18	0.1
O=C(NCCN1CCN(C(=O)c2cccs2)CC1)c1cccs1	10	43	0.6	0.46	0.9
COc1ccc(CCNC(=O)CSc2ccc(-c3ccccc3)nn2)cc1OC	71*	25	0.8	-0.19	0.3
COCCN1C(=O)C(CC(=O)Nc2ccc(C(=O)O)cc2)SC1=Nc1ccccc1 (stereo not given)	-14	3	1	x	1.1
CCCCCCn1c(=O)c(F)cn(Cc2ccc(OC)c([N+](=O)[O-])c2)c1=O	30	60*	0.4	-3.4	0.7
CCOC(=O)c1ccc(N2Cc3cc(C)c(C)cc3C2)cc1O	-14	-15	1.1	x	1.1
CCOC(=O)N1CCC(n2c(SCC(=O)NCc3ccccc3)nc3ccccc3c2=O)CC1	60*	53*	0.5	-1.1	0.4
COC(=O)c1cc(CN2CCN(c3ccccc3C)CC2)ccc1O	41	51*	0.5	-1.8	0.6
COCCn1c(COc2ccc(C)cc2)nc2ccccc21	65*	30	0.7	-0.39	0.3
C=CCN(CC=C)C(=O)Nc1cc(Cl)ccc1OC	85*	-172	2.7*	-1.5	0.1
CC(=O)Nc1nc2ccccc2n1CCOc1ccccc1Cl	60*	13	0.9	0.08	0.4
COc1ccc(NC(=O)CN2CCN(CC(=O)Nc3ccccc3Cl)CC2)c(OC)c1	98*	74*	0.3	-4.3	0
O=C(CSc1nnc(CCc2nc3ccccc3[nH]2)n1-c1ccccc1)NCc1ccco1	31	75*	0.2	-0.7	0.7
COc1ccc(-c2nc(C#N)c(N3CCc4ccccc4C3)o2)cc1OC	55*	23	0.8	-0.24	0.4
Cc1c(NS(=O)(=O)c2ccccc2)cc(Cl)c(O)c1C	99*	-150	2.5*	-0.9	0
SMILES	CYP2C19 inh	CYP2C9 inhib	CYP2C9 activ	Cav3 T inh	CYP2C19 act
N#CCCN(Cc1cccnc1)C(=O)Nc1ccc(Cl)c(Cl)c1	92*	64*	0.4	0.89	0.1
O=C1C2CCCN2C(c2ccccc2F)N1c1ccc(F)cc1 (stereo not given)	23	16	0.8	0.2	0.8
COc1ccccc1C1CC(c2ccc(C)cc2)Nc2ncnn21 (stereo not given)	88*	31	0.7	-1.8	0.1
CN(C(=O)C1CCN(S(=O)(=O)c2cccs2)CC1)C1CCCCC1	13	-5	1	0.84	0.9
COC(=O)CNC(=O)Cn1ccc2ccccc2c1=O	-8	-11	1.1	0.98	1.1
CC1(C)SC(=S)N(/N=C/c2ccccc2)C1N(O)C(=O)Nc1ccc([N+](=O)[O-])cc1 (stereo not given)	-10	1	1	1.1	1.1
Cc1nn(-c2ccccc2)c(N2CCCC2)c1/C=N/n1cnc2scc(-c3ccccc3)c2c1=O	10	21	0.8	-5.6*	0.9
Fc1ccccc1Cn1nnc2c(NCc3ccccn3)ncnc21	31	-179	2.8*	-0.061	0.7
CN1C(=O)c2ccccc2N(C)C1c1ccc2c(c1)OCO2 (stereo not given)	81*	69*	0.3	-0.18	0.2
CCOCCCNC(=O)C1CCCN1C(=O)NC1CCCCC1 (stereo not given)	-3	1	1	0.016	1
O=C(Nc1ccc(C2CCCCC2)cc1)C1CCN(c2ncccn2)CC1	-4	-14	1.1	-0.19	1
